Measurements from PubChem BioAssay (Tox21).
Inconclusive results are not listed. Calls of active or inactive are those of the source. Unless noted, the call rests on the fitted dose curve; in most records, active means well fitted curve in the direction sought with a large enough effect in the repeat runs; inconclusive means weak or mixed curves; inactive means no such curve, though single readings can be large; an effect the other way counts as inactive or inconclusive.

How the values were obtained:
[1] = qHTS assay for small molecules that induce genotoxicity in human embryonic kidney cells expressing luciferase-tagged ATAD5 (AID 651632); further: nearly all actives have a fitted effect of over 15% in size
Summary of the method: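 Luminescence read-out: after 16 hr compound exposure at 37C, ATAD5-luciferase HEK293T cells received Amplite, 30 min RT, then CCD imaging. A rise in signal marks genotoxic stress.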

[2] = qHTS assay for small molecule agonists of the p53 signaling pathway - cell viability (AID 651633; calls by dose curve;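 further: p53RE-bla HCT reporter cells with a stable beta-lactamase p53 reporter; series mostly up to about 83 µM; nearly all actives have a fitted effect of over 30% in size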)
Summary of the method: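 p53RE-bla cells were treated with compound for 16 hours at 37 C. Cytotoxicity was then measured as CellTiter-Glo luminescence after 30 min at room temperature.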

[3] = qHTS assay for small molecules that induce genotoxicity in human embryonic kidney cells expressing luciferase-tagged ATAD5 - cell viability (AID 651634; calls by dose curve; further: nearly all actives have a fitted effect of over 25% in size)
Summary of the method: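 HEK293T ATAD5-luc cells, 2,000/well; compound 15.5 hr, 37C/5% CO2; CellTiter-Fluor 30 min, 37C; fluorescence read.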

[4] = qHTS assay for small molecule disruptors of the mitochondrial membrane potential - cell viability (AID 720634; calls by dose curve;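 further: human HepG2 liver cancer cells; series mostly up to about 83 µM; nearly all actives have a fitted effect of over 20% in size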)
Summary of the method: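 Luminescence from CellTiter-Glo (ATP content) gave viability in HepG2 cells, read in the same wells as the MMP dye assay after 1 hr compound exposure at 37 C.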

[5] = qHTS assay for small molecule disruptors of the mitochondrial membrane potential (AID 720635); further: potency means the concentration at half of the fitted maximal effect
Summary of the method: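 HepG2 cells exposed to compound 1 hr at 37C, then Mito-MPS dye 30 min. Ratio read of aggregate (540/590 nm) versus monomer (490/535 nm) fluorescence.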

[6] = qHTS assay to test for compound auto fluorescence at 590 nm (red) in HepG2 cells (AID 720674)
Summary of the method: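 Seeding: 2,000 HepG2 cells/well, MEM/10% FBS, overnight 37 C. Dosing: compound vs DMSO. Incubation: 1 hr, 37 C, 5% CO2. Read: fluorescence 540 ex/590 em, Rose Bengal sodium as red reference.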

[7] = qHTS assay to test for compound auto fluorescence at 535 nm (green) in HepG2 cells (AID 720675)
[8] = qHTS assay to test for compound auto fluorescence at 590 nm (red) in HEK293 cells (AID 720679)
Summary of the method: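 Intensity at 540nm excitation and 590nm emission is reported as Rose Bengal sodium-equivalent autofluorescence. Measurements followed overnight exposure (37C, 5% CO2) of HEK293 cells, 2,000 per well, to 23 nL compound.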

[9] = qHTS assay to test for compound auto fluorescence at 535 nm (green) in HEK293 cells (AID 720680)
[10] = qHTS assay to test for compound auto fluorescence at 460 nm (blue) in HEK293 cell free culture (AID 720681)
Summary of the method: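 Compounds were added to cell-free DMEM with 10% FBS and fluorescence read directly. The blue channel used 405 nm excitation and 460 nm emission, with triamterene as the reference fluorophore.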

[11] = qHTS assay to test for compound auto fluorescence at 535 nm (green) in HEK293 cell free culture (AID 720682)
Summary of the method: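 Green-channel intensity (Ex/Em 485/535 nm) was recorded from compound-treated wells containing only DMEM with 10% FBS. Fluorescein provided the equivalency standard.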

[12] = qHTS assay to test for compound auto fluorescence at 590 nm (red) in HEK293 cell free culture (AID 720683)
Summary of the method: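 Cell-free wells of DMEM with 10% FBS received compound, and intrinsic fluorescence was read at excitation/emission 540/590 nm. Values expressed as equivalence to Rose Bengal sodium.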

[13] = qHTS assay to test for compound auto fluorescence at 590 nm (red) in HepG2 cell free culture (AID 720684)
Summary of the method: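 Auto fluorescence equivalency versus Rose Bengal sodium, red channel Ex/Em 540/590 nm; compounds in cell-free MEM/10% FBS; DMSO vehicle control.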

[14] = qHTS assay to test for compound auto fluorescence at 460 nm (blue) in HepG2 cell free culture (AID 720685)
Summary of the method: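 Cell-free plates of MEM plus 10% FBS received 23 nL compound or DMSO vehicle; blue-channel (405/460 nm) intensity scored against triamterene as reference fluorophore.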

[15] = qHTS assay to test for compound auto fluorescence at 535 nm (green) in HepG2 cell free culture (AID 720686)
[16] = qHTS assay to test for compound auto fluorescence at 460 nm (blue) in HepG2 cells (AID 720687)
Summary of the method: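 HepG2 cells in MEM with 10% FBS, attached overnight at 37 C, were exposed to compound or DMSO for 1 hr at 37 C, 5% CO2. Blue fluorescence was read at 405/460 nm, with triamterene as reference fluorophore.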

[17] = molecular target: Glucocorticoid receptor (Homo sapiens) (UniProt P04150); test: qHTS assay to identify small molecule agonists of the glucocorticoid receptor (GR) signaling pathway (AID 720691; active means well fitted activation curve with a large enough effect in the signal ratio in the repeat runs, not every such curve was filed as active; the % refers to the signal ratio)
Summary of the method: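 HeLa GR-bla reporter line; cells pre-incubated 4 h, compound in DMSO 18 h at 37 C; LiveBLAzer B/G FRET substrate 2 h RT; fluorescence intensity read-out.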

[18] = molecular target: Glucocorticoid receptor (Homo sapiens) (UniProt P04150); test: qHTS assay to identify small molecule antagonists of the glucocorticoid receptor (GR) signaling pathway (AID 720692; active means well fitted inhibition curve with a large enough effect in the signal ratio in the repeat runs, not every such curve was filed as active; the % refers to the signal ratio)
Summary of the method: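 Read-out: beta-lactamase FRET substrate fluorescence, 2 h at room temperature, in HeLa cells stably carrying a GRE-driven bla reporter. Compounds were co-incubated with 5 nM dexamethasone agonist (final) for 18 h at 37 C.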

[19] = qHTS assay to test for compound auto fluorescence at 460 nm (blue) in HEK293 cells (AID 720678)
Summary of the method: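 HEK293, 2,000 cells/well, 10% dialyzed FBS; attach 4-5 hr 37C; pin compound or DMSO; o/n 37C/5% CO2; fluorescence 405/460 nm; triamterene-equivalent units.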

[20] = qHTS assay for small molecule agonists of the p53 signaling pathway (AID 651631; calls by dose curve; further: nearly all actives have a fitted effect of over 15% in size)
Summary of the method: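 We treat p53RE-bla HCT-116 cells with compounds for 16 h at 37 °C, add LiveBLAzer B/G FRET substrate for 2 h at room temperature, and measure fluorescence intensity.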
On the % scale 0 is the no-effect control and ±100 the full control effect.

Glucocorticoid receptor (Homo sapiens), sequence (P04150 whole entry, looked up): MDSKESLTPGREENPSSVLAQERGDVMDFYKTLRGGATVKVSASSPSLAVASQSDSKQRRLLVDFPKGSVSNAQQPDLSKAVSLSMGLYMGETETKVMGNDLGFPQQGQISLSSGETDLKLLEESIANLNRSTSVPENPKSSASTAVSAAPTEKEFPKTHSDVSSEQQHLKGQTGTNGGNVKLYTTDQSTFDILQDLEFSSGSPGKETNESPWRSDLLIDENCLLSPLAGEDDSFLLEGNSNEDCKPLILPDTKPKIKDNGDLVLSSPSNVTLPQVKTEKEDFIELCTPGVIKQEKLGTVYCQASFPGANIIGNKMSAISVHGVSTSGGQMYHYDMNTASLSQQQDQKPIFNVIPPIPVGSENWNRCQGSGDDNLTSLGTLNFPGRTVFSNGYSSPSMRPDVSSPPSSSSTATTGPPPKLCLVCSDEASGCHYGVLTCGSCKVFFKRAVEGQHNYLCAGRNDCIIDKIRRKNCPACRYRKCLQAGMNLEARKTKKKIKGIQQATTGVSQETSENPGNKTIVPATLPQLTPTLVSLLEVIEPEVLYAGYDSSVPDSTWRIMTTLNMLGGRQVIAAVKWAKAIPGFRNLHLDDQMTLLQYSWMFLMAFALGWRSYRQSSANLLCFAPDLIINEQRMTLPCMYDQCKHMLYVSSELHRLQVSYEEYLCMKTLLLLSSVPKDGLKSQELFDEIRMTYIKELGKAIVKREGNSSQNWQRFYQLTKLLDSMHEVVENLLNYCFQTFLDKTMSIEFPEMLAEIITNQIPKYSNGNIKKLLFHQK

CCCc1ccc(OC)cc1
inactive: Potency [1] | Potency [2] | Potency [3] | Potency [4] | Potency [5] | outcome [6] | outcome [7] | outcome [8] | outcome [9] | Potency [10] | outcome [11] | outcome [12] | outcome [13] | outcome [14] | outcome [15] | outcome [16] | Potency [17] | Potency [18]

O=C(Cl)c1ccc(F)c(Cl)c1
inactive: Potency [1] | Potency [2] | Potency [3] | Potency [4] | outcome [6] | outcome [7] | Potency [19] | outcome [8] | outcome [9] | Potency [10] | outcome [11] | outcome [12] | outcome [13] | outcome [14] | outcome [15]

Cc1ccc2ccccc2c1[N+](=O)[O-]
inactive: Potency [20] | Potency [2] | Potency [4] | Potency [5] | outcome [6] | outcome [7] | Potency [19] | outcome [8] | outcome [9] | Potency [10] | outcome [11] | outcome [12] | outcome [13] | outcome [14] | outcome [15] | outcome [16]

C1=COCCC1
inactive: Potency [1] | Potency [2] | Potency [3] | Potency [4] | outcome [7] | Potency [19] | outcome [8] | outcome [9] | Potency [10] | outcome [11] | outcome [12] | outcome [13] | outcome [14] | outcome [15] | outcome [16] | Potency [18]

CCOc1ccc2c(c1)C(C)CC(C)(C)N2 (stereo not given)
inactive: Potency [1] | Potency [3] | outcome [6] | outcome [7] | outcome [8] | outcome [9] | Potency [10] | outcome [11] | outcome [12] | outcome [13] | outcome [14] | outcome [15] | outcome [16] | Potency [17] | Potency [18]

CC(C)(C(=O)O)c1ccc(C(O)CCCN2CCC(C(O)(c3ccccc3)c3ccccc3)CC2)cc1 (stereo not given)
inactive: Potency [1] | Potency [2] | Potency [4] | Potency [5] | outcome [7] | Potency [19] | outcome [8] | outcome [9] | Potency [10] | outcome [11] | outcome [12] | outcome [13] | outcome [14] | outcome [15] | outcome [16] | Potency [17]

Cc1nc2sccn2c(=O)c1CCN1CCC(=C(c2ccc(F)cc2)c2ccc(F)cc2)CC1
inactive: Potency [1] | Potency [3] | Potency [4] | outcome [6] | outcome [7] | outcome [8] | outcome [9] | Potency [10] | outcome [11] | outcome [12] | outcome [13] | outcome [14] | outcome [15] | outcome [16]

CC(C(=O)O)c1ccc2c(c1)Cc1cccnc1O2 (stereo not given)
inactive: Potency [1] | Potency [2] | Potency [4] | Potency [5] | outcome [6] | outcome [7] | Potency [19] | outcome [8] | outcome [9] | Potency [10] | outcome [11] | outcome [12] | outcome [13] | outcome [14] | outcome [15] | outcome [16] | Potency [17]

CCOC(C)OCC
inactive: Potency [1] | Potency [2] | Potency [4] | outcome [6] | outcome [7] | outcome [8] | outcome [9] | Potency [10] | outcome [11] | outcome [12] | outcome [13] | outcome [14] | outcome [15] | outcome [16] | Potency [17]

CCCCCCCCNC
inactive: Potency [1] | Potency [5] | outcome [7] | Potency [19] | outcome [8] | outcome [9] | Potency [10] | outcome [11] | outcome [12] | outcome [13] | outcome [14] | outcome [15] | outcome [16] | Potency [17]

CCCCC(CC)COCCC#N (stereo not given)
inactive: Potency [1] | Potency [4] | Potency [5] | outcome [6] | outcome [7] | Potency [19] | outcome [8] | outcome [9] | Potency [10] | outcome [11] | outcome [12] | outcome [13] | outcome [14] | outcome [15] | outcome [16] | Potency [18]

C=CC(=O)OCCCCCCCCCC
inactive: Potency [1] | Potency [2] | Potency [4] | Potency [5] | outcome [6] | outcome [7] | Potency [19] | outcome [8] | outcome [9] | Potency [10] | outcome [11] | outcome [12] | outcome [13] | outcome [14] | outcome [15] | outcome [16] | Potency [17] | Potency [18]

OCCc1ccncc1
inactive: Potency [1] | Potency [3] | Potency [4] | outcome [7] | Potency [19] | outcome [8] | outcome [9] | Potency [10] | outcome [11] | outcome [12] | outcome [13] | outcome [14] | outcome [15] | outcome [16] | Potency [17]

Nc1ccccc1Nc1ccccc1
inactive: Potency [1] | Potency [4] | outcome [6] | outcome [7] | outcome [8] | outcome [9] | Potency [10] | outcome [11] | outcome [12] | outcome [13] | outcome [15]

O=C1c2ccccc2C(=O)c2c1ccc(O)c2O
inactive: Potency [1] | Potency [2] | Potency [4] | outcome [6] | outcome [7] | Potency [19] | outcome [8] | outcome [9] | Potency [10] | outcome [11] | outcome [12] | outcome [13] | outcome [14] | outcome [15] | outcome [16] | Potency [17]
active: Potency [5] 9.44 µM

O=[N+]([O-])c1ccc(Cl)cc1Cl
inactive: Potency [1] | Potency [3] | Potency [4] | Potency [5] | outcome [6] | outcome [7] | Potency [19] | outcome [8] | outcome [9] | Potency [10] | outcome [11] | outcome [12] | outcome [13] | outcome [14] | outcome [15] | outcome [16] | Potency [18]

COc1ccc(/C=C/c2cc(OC)cc(=O)o2)cc1
inactive: Potency [2] | Potency [3] | Potency [4] | Potency [5] | outcome [6] | outcome [7] | Potency [19] | outcome [8] | outcome [9] | outcome [11] | outcome [12] | outcome [13] | outcome [14] | outcome [15] | outcome [16]

CC(C)(C)c1ccc(CCC=O)cc1
inactive: Potency [1] | Potency [3] | Potency [4] | Potency [5] | outcome [6] | outcome [7] | Potency [19] | outcome [8] | outcome [9] | Potency [10] | outcome [11] | outcome [12] | outcome [13] | outcome [14] | outcome [15] | outcome [16] | Potency [17]

O=C(O)c1ccc2c(c1)nc(C(=O)NC1CCN(C3CC3)CC1)n2Cc1cc(-c2ccc(Cl)s2)on1
inactive: Potency [1] | Potency [3] | Potency [4] | fluorescence, % of fluorescein control [7] -0.0395% [at 18.6 µM] | fluorescence, % of triamterene [19] 0.0005% [at 18.6 µM] | fluorescence, % of fluorescent control [8] 0.147% [at 18.6 µM] | fluorescence, % of fluorescein [9] -0.0247% [at 18.6 µM] | fluorescence, % of fluorescent control [10] 0.0923% [at 18.6 µM] | activity change [11] -0.024% [at 18.6 µM] | fluorescence, % of fluorescent control [12] 0.116% [at 18.6 µM] | fluorescence, % of Rose Bengal [13] -0.135% [at 18.6 µM] | fluorescence, % of fluorescent control [14] -0.029% [at 18.6 µM] | fluorescence, % of fluorescein control [15] -0.0042% [at 18.6 µM] | fluorescence, % of fluorescent control [16] 0.0789% [at 18.6 µM]

CCCC1CCOC(C)S1 (stereo not given)
inactive: Potency [1] | Potency [4] | Potency [5] | outcome [6] | outcome [7] | outcome [8] | outcome [9] | Potency [10] | outcome [11] | outcome [12] | outcome [13] | outcome [15] | outcome [16] | Potency [17]
